# Results: the supplement of paper PMC9694430
# Columns and labels:
# Assay in all cases: thermal shift delta Tm vs DMSO control; higher = stronger stabilization (binding)
# Conditions in all cases: 12.5 µM; protein concentration 2 µM
# [1] = system: LOC_OS02G45750-cb003
# Procedure, shortened: (§1)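 Rice kinase domain constructs were expressed in E. coli, purified, and tested by differential scanning fluorimetry with compound added in DMSO. Each well of a 96-well plate held 19.5 μl of 2 μM kinase in 100 mM potassium phosphate pH 7.5, 150 mM NaCl, 10% glycerol and 5 × SYPRO Orange, and fluorescence was read from 25°C to 95°C at 0.05°C/s. The melting temperature shift is the mean of triplicates, taken against protein with DMSO alone after Boltzmann fitting.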
# [2] = system: LOC_OS02G54510-cb004
# Procedure, shortened: as §1
# [3] = system: LOC_OS03G04050-cb001
# Procedure, shortened: as §1
# [4] = system: LOC_OS03G12390-cb001
# Procedure, shortened: as §1
# [5] = system: LOC_OS03G27990-cb004
# Procedure, shortened: as §1
# [6] = system: LOC_OS03G50450-cb001
# Procedure, shortened: as §1
# [7] = system: LOC_OS03G50810-cb003
# Procedure, shortened: as §1
# [8] = system: LOC_OS04G35114-cb001
# Procedure, shortened: as §1
# [9] = system: T1, LOC_OS04G38480-cb003
# T1 sequence (whole entry): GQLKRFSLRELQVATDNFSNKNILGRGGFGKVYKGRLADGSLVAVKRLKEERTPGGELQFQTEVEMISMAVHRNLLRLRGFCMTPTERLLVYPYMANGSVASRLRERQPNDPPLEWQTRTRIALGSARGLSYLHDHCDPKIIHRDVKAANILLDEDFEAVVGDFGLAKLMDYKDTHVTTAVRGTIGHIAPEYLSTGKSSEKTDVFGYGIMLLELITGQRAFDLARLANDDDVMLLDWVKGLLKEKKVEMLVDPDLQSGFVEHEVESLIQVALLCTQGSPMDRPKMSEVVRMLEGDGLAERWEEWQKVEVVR
# Procedure, shortened: as §1
# [10] = system: T2, LOC_OS04G41100-cb001
# T2 sequence (whole entry): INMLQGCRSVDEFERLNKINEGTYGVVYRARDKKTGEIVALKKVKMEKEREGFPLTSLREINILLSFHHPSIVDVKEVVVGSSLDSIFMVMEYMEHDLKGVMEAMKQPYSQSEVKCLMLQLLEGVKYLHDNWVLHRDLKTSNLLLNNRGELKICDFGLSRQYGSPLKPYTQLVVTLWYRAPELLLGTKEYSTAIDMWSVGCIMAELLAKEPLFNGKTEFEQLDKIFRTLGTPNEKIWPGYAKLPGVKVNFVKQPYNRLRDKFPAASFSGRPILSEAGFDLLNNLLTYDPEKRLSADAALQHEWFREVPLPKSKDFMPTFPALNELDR
# Procedure, shortened: as §1
# [11] = system: LOC_OS04G57630-cb004
# Procedure, shortened: as §1
# [12] = system: LOC_OS05G07850-cb002
# Procedure, shortened: as §1
# [13] = system: LOC_OS05G16824-cb004
# Procedure, shortened: as §1
# [14] = system: LOC_OS05G28520-cb001
# Procedure, shortened: as §1
# [15] = system: LOC_OS05G30820-cb001
# Procedure, shortened: as §1
# [16] = system: LOC_OS05G43570-cb004
# Procedure, shortened: as §1
# [17] = system: LOC_OS06G16330-cb003
# Procedure, shortened: as §1
# [18] = system: T3, LOC_OS06G22820-cb001
# T3 sequence (whole entry): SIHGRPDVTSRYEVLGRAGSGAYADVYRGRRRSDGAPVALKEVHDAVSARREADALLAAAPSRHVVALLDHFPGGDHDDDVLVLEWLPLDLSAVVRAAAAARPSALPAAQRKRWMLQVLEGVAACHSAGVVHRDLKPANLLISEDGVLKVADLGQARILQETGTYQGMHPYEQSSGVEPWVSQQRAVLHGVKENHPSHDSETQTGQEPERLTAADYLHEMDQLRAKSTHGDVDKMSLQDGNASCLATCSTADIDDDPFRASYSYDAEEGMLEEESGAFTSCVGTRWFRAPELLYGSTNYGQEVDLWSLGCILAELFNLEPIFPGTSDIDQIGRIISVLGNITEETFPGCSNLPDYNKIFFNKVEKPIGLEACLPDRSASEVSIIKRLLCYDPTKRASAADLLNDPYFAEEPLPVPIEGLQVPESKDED
# Procedure, shortened: as §1
# [19] = system: LOC_OS07G06570-cb004
# Procedure, shortened: as §1
# [20] = system: LOC_OS07G07230-cb001
# Procedure, shortened: as §1
# Chain of LOC_OS06G16330-cb003 (as listed by the source): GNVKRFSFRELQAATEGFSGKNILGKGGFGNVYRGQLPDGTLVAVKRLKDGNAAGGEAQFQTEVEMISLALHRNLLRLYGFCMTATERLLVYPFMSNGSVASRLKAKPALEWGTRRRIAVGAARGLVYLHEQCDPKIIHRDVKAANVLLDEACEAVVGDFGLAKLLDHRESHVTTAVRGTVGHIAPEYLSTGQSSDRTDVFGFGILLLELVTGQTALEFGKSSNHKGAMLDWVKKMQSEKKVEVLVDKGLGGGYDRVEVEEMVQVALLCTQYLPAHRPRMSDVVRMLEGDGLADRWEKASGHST
Compound,thermal shift delta Tm [1] [°C],thermal shift delta Tm [2] [°C],thermal shift delta Tm [3] [°C],thermal shift delta Tm [4] [°C],thermal shift delta Tm [5] [°C],thermal shift delta Tm [6] [°C],thermal shift delta Tm [7] [°C],thermal shift delta Tm [8] [°C],thermal shift delta Tm [9] [°C],thermal shift delta Tm [10] [°C],thermal shift delta Tm [11] [°C],thermal shift delta Tm [12] [°C],thermal shift delta Tm [13] [°C],thermal shift delta Tm [14] [°C],thermal shift delta Tm [15] [°C],thermal shift delta Tm [16] [°C],thermal shift delta Tm [17] [°C],thermal shift delta Tm [18] [°C],thermal shift delta Tm [19] [°C],thermal shift delta Tm [20] [°C]
CN1CCN(c2ccc3nc(-c4c(N)c5c(F)cccc5[nH]c4=O)[nH]c3c2)CC1 [Dovitinib (TKI-258) Dilactic Acid],16.3,1.95,0.96,4.57,8.19,5.49,1.54,9.41,1.48,0.82,3.62,8.93,15.7,1.54,1.04,1.01,6.51,0.63,1.1,0.06
C1=N/C2=N/c3ccc(OCCN4CCCC4)c(c3)COC/C=C/COCc3cccc(c3)C(=C1)N2 [Pacritinib (SB1518)],8.5,3.05,0.14,4.32,4.35,3.76,7.67,10.9,3.66,5.39,4.36,12.8,7.5,3.33,0.55,0.68,10.1,0.41,1.64,0.85
